Assay outcomes (PubChem BioAssay)
The list is not random: actives were taken first. Their share in the collection is about 3%.
Glioma ERSR ind: ER stress response induction in glioma; U87-MG GRP78 promoter luciferase reporter, 16 h; Potency, µM, inactives show at the highest dose activation, most hits filed as activators; hit rate 0.02% among 420,000; AID 602332; also: potency is read from the fitted curve at half-maximal effect; series mostly up to about 76 µM; % of control where 0% means no effect; nearly all actives have a fitted effect of over 35% in size
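Stably transfected U87-MG human glioma cells carrying a GRP78-based luminescent sensor were seeded at 1000 cells/well, pin-dosed with compounds and incubated 16 h. Luciferase reagent was then added, and end-point luminescence was read after 10 min at room temperature.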
DRD3 agonist: D3 dopamine receptor (human) agonism | P35462 | D3R DiscoveRx beta-arrestin cells, luminescence, 90 min | max activation, % | hit rate 0.58% among 410,000 | AID 652048; in the data active = max activation above about 30%; also: 0% is about no effect
Target sequence (P35462 whole entry, looked up): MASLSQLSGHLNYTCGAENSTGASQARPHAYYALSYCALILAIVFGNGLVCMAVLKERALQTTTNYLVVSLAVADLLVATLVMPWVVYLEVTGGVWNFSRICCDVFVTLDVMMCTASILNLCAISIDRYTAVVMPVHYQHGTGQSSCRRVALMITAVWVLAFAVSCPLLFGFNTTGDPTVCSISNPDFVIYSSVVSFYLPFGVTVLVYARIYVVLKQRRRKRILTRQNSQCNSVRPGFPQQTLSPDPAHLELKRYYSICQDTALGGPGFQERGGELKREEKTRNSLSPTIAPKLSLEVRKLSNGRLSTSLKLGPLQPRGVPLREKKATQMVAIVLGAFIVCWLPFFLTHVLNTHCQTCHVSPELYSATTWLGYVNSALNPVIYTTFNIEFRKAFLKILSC
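Agonist mode: compounds and dopamine controls were applied to plated cells for 90 min at 37 degrees C after an overnight attachment at 1500 cells/well. Luminescent read-out followed 30 - 60 minutes at room temperature with DiscoveRx detection reagent.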
Nrf2 activator: activators of Nrf2 (ARE) signaling; AID 624171; AREc32 ARE-luciferase reporter (MCF7-derived line), luminescence, 24 h; Potency, µM (series often up to 46.1 µM), without a hit: top-dose activation, usual class: activators; hit rate 0.31% among 410,000; also: potency is read from the fitted curve at half-maximal effect; % of control where 0% means no effect; nearly all actives have a fitted effect of over 65% in size
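Cells of the AREc32 ARE-luciferase line are plated in OPTI-MEM containing 5% FBS and left overnight at 37 deg C. Compounds are pinned in, incubation continues 24 hr, and firefly luciferase signal is then measured.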
D3 antag: blocks the human D3 dopamine receptor | max response, negative = inhibition, % | AID 652054 | hit rate 2.5% among 360,000 | P35462 | D3R cells, DiscoveRx beta-arrestin luminescence, antagonist mode; hits give low values; in the data active = max response below about -50%; inconclusive = no clear call, values can overlap the other calls; also: % is scaled to controls: 0 for no effect and ±100 for the full control effect
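Cells plated overnight at 1500 cells/well, then exposed to library compounds with dopamine controls for 90 minutes at 37 degrees C. DiscoveRx reagent added for 30–60 minutes at room temperature; luminescence read, quantitative HTS format.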
Starred values were filed as active, the others as inactive; ? = inconclusive; / = no result shown. Unless noted, calls follow the shape of the dose curve; as a rule, active = well fitted curve in the direction sought with a large enough effect; inconclusive = small, poorly fitted or top-dose-only effect, or another doubt; inactive = no such curve, though single readings can be large; an effect the other way counts as inactive or inconclusive.

SMILES	Glioma ERSR ind	DRD3 agonist	Nrf2 activator	D3 antag
CCOCCCNC(=O)CN1C2CCC1CC(O)(c1ccc(OC)cc1)C2 (stereo not drawn)	-3%	-29	0%	-72*
CC1(O)CCC2C3CCC4=CC(=O)CCC4(C)C3(F)C(O)CC21C (stereo not drawn)	-1%	/	/	/
O=C(c1cc(C(=O)NCc2ccccc2)c(=O)n(Cc2ccccc2)c1)c1cc(Br)ccc1O	-7%	-2	0%	13
c1ccc2c(CN3CCCCCCC3)c[nH]c2c1	-4%	-5	?	-2
O=C(Nc1ccccc1)NC1CC2CCC(C1)N2 (stereo not drawn)	-5%	0	0%	-26
O=[As](O)(O)c1ccc(N=Nc2ccc(O)cc2)cc1	-3%	-13	1%	-99*
CN1C2CCCC1CC(=O)C2	1%	/	/	/
Cc1ccccc1C(=O)N1Cc2cnnn2-c2ccccc2C1C#N (stereo not drawn)	-5%	9	0%	0
O=c1[nH]c(=O)n(C2CCCCCC2)c(O)c1C=NCC1CCCO1 (stereo not drawn)	5%	11	0%	-51*
CCCCC(C#N)(Cn1cncn1)c1ccc(Cl)cc1 (stereo not drawn)	-6%	/	/	/
CC1=CC2/C=C(\C)CCC(O)C(O)/C=C/C(=O)C23C(=O)NC(CC(C)C)C3C1C (stereo not drawn)	-11%	-12	?	-74*
C[C@H](N)C(=O)c1ccccc1	-4%	1	/	/
CN1CC(C(=O)c2cccs2)C(c2ccc(Cl)cc2)C1 (stereo not drawn)	-2%	-25	5%	-75*
Cc1ccc(CN2C3CCCC2CC(NC(=O)Nc2cccc(F)c2)C3)cc1 (stereo not drawn)	-2%	-17	3%	-99*
CO[C@@H](COC(N)=O)C1=C(N2CC2)C(=O)C(C)=C(N2CC2)C1=O	-11%	/	/	/
COc1cc(CC(C)N)c(OC)cc1C (stereo not drawn)	4%	/	/	/
ClCCN(CCCl)c1ccc(C=Cc2ccncn2)cc1	5%	72*	4%	-14
Clc1ccc(OCC#CCN2CCOCC2)cc1	1%	2	-1%	6
CC(C)[C@H]1C(=O)N2CCC[C@H]2[C@]2(O)O[C@](NC(=O)[C@@H]3C[C@@H]4c5cccc6[nH]cc(c56)C[C@H]4N(C)C3)(C(C)C)C(=O)N12	/	5	/	/
Clc1ccccc1CN1CCN(c2cccc3[nH]ccc23)CC1	0%	-9	2%	-80*
Oc1ccc(-[n+]2c(-c3ccccc3)cc(-c3ccccc3)cc2-c2ccccc2)cc1	-10%	-1	-2%	9
O=c1[nH]c(=S)[nH]c(O)c1N=Nc1ccc(SC(F)F)cc1	-7%	-4	16µM*	-24
O=C(c1cccc2ccccc12)C1CCCN(C2CCC2)C1 (stereo not drawn)	1%	-17	-1%	-51*
CC[C@H]1CN(C)CCc2c([nH]c3ccccc23)C(=O)C[C@@H]1/C(=C\OC)C(=O)OC	-4%	-16	3%	-51*
COc1ccc(C2C=C(c3ccccc3)Nc3nc(NC(=O)/C=C/c4ccccc4Cl)nn32)cc1 (stereo not drawn)	-3%	4	?	/
SMILES	Glioma ERSR ind	DRD3 agonist	Nrf2 activator	D3 antag
CCn1c(=N)n(Cc2ccccc2F)c2ccccc21	2%	-1	2%	16
CC(C)OC(=O)C(O)(c1ccc(Cl)cc1)c1ccc(Cl)cc1	-11%	/	/	/
C[C@@H]1[C@H](O)[C@@H](C)C=CC=CCCC=CC=CC=CC=C[C@H](O[C@H]2O[C@@H](C)[C@H](O)[C@@H](N)[C@@H]2O)CC2O[C@](O)(C[C@@H](O)[C@H](O)CC[C@@H](O)C[C@@H](O)C[C@@H](O)CC(=O)O[C@H]1C)C[C@H](O)[C@H]2C(=O)O	-4%	/	/	/
CNC(C)Cc1ccccc1Sc1ccc(O)cc1 (stereo not drawn)	-2%	-21	3%	-73*
CCOc1ccc(C2(C#N)CC[N+](C)(C)CC2)cc1	2%	-2	-1%	-51*
OC(c1ccccc1)(c1ccc(Cl)cc1)C1CN2CCC1CC2 (stereo not drawn)	-8%	-31	4%	-29
CCCCCc1cc(O)c2c(c1)OC(C)(C)C1CC=C(C)CC21 (stereo not drawn)	-6%	/	/	/
COc1ccc(NC(=O)CN2C3CCC2CC(O)(c2cccnc2)C3)cc1OC (stereo not drawn)	-6%	1	0%	-30
CC[C@@H]1/C=C/C=C/C[C@H](C)[C@@H](O)[C@](C)(O)C(=O)[C@H](C)[C@@H](O)[C@H](C)C(=O)[C@H](C)[C@@H](O)[C@H](C)/C=C/C(=O)O[C@H]2[C@@H](C)[C@@H](CC1)O[C@@]1(CC[C@@H](C)[C@@H](C[C@H](C)O)O1)[C@@H]2C	0%	/	/	/
O=C(NCC1=C(c2cccc3ccccc23)C[C@@H]2CC[C@H]1N2Cc1ccco1)c1cccs1	-2%	-13	-2%	-51*
COc1cccc(CNCCc2c[nH]c3ccccc23)c1	-6%	-21	0%	-54*
O=C(c1cccc2ccccc12)C1CCCN(Cc2ccon2)C1 (stereo not drawn)	4%	-31	0%	-68*
C=CCC1(O)CCC2C3CCC4=CC(=O)CCC4=C3C=CC21C (stereo not drawn)	-4%	/	/	/
OC(CN1CC=C(c2ccccc2)CC1)c1ccccc1 (stereo not drawn)	-1%	21	-1%	-21
CC1=C[C@@H]2c3cccc4[nH]cc(c34)C[C@H]2N(C)C1	-4%	54*	-1%	-22
COc1ccccc1N1CCN(Cc2ccccc2Cl)CC1	1%	-21	0%	-88*
COc1cc(CN2CC=C(c3ccc(F)cc3)CC2)cc(OC)c1	-3%	-24	1%	-88*
O=C(COc1ccccc1)N1CCN(CC2CC3C=CC2C3)CC1 (stereo not drawn)	-5%	-27	0%	?
O=C(OC1CCN(CCCl)CC1)C(c1ccccc1)c1ccccc1	-1%	-96	0%	-95*
CCC(=O)O[C@H]1[C@@H](N2CCCCC2)C[C@H]2[C@@H]3CC[C@H]4C[C@H](OC(C)=O)[C@@H](N5CCCCC5)C[C@]4(C)[C@H]3CC[C@@]21C	/	-15	/	/
COc1ccccc1CCNCc1cc2c(cc1[N+](=O)[O-])OCO2	2%	1	2%	-56*
O=C(C[C@@H]1NCCC[C@H]1O)Cn1cnc2cc(Br)c(Cl)cc2c1=O	/	-8	/	/
Cc1ccccc1CN1Cc2cnnn2-c2ccccc2C1C#N (stereo not drawn)	-12%	-66	-3%	-115*
CCC1(CC)CCNC1=O	-8%	/	/	/
Cc1cc(C)cc(N2C(=O)NC(=O)/C(=C\c3cccn3-c3ccc(Cl)cc3)C2=O)c1	?	-3	25%	-72*
SMILES	Glioma ERSR ind	DRD3 agonist	Nrf2 activator	D3 antag
O=C1CC(c2ccc(Br)cc2)c2c(c3ccccc3oc2=O)O1 (stereo not drawn)	-2%	51*	0%	/
Cc1cccc(Cn2cccc(C(=O)Nc3nnc(C)s3)c2=O)c1	-2%	-8	0%	/
O=C(COc1ccccc1)N1CCN(CC2CC=CCC2)CC1 (stereo not drawn)	1%	-14	0%	-57*
COc1ccc2c(c1O)[C@]13CCN(C)[C@H](C2)[C@@H]1CCC(=O)C3	3%	0	0%	-2
COc1cc(=O)n2c(c1C(=O)N(C)Cc1nonc1C)CCN(C(=O)C1C(C)(C)C1(C)C)CC2	-3%	/	/	/
c1ccc(CCN2CCCCC2)cc1	-3%	/	/	/
C1=C(c2c[nH]c3ccccc23)CCN(Cc2ccccc2)C1	6%	-21	7%	-101*
COc1ccccc1N1CCN(Cc2cnc(-c3ccccc3)[nH]2)CC1	-2%	-27	0%	-83*
O=C(O)c1cc[c]([Hg][Cl])cc1	-3%	-59	27%	-65*
CN1CCN(c2ccc([N+](=O)[O-])c(NCc3ccco3)c2)CC1	-2%	-9	7%	-75*
